# Screens as filed in PubChem.
# Compounds with a hit are over-represented: about 11% of the library has one in this group of screens.
# JMJD2A Tudor inh – JMJD2A Tudor domain (human) inhibition; O75164; AlphaScreen JMJD2A-Tudor / H3K4me3 peptide binding; Potency, µM (titrated, usually from 114 µM), hits mostly inhibitors; 4.4% of 390,000 active; AID 504339; also: nearly all actives have a fitted effect of over 50% in size
# HP1b binding inh – blocks HP1-beta chromodomain binding to methylated histone tails. P83916. AlphaScreen HP1-beta / biotin-H3K9me3 peptide binding. Potency, µM (highest dose often 114 µM), usual class: inhibitors. 0.56% of 390,000 active; also: nearly all actives have a fitted effect of over 70% in size
#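 HP1-beta protein (50 nM final) preincubated 30 min at room temperature with biotinylated H3(1-18)K9me3 peptide (50 nM) in PBS pH 7.4, 0.01% Tween-20, then compound added for 30 min. AlphaScreen streptavidin donor/nickel chelate acceptor beads (10 ug/mL final), 30 min dark, luminescence read.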
# BAZ2B inh – BAZ2B (human) inhibition; AlphaScreen BAZ2B-H3K14Ac peptide displacement; AID 504333; Potency, µM (doses to about 114 µM), actives largely listed as inhibitors; 4.4% of 360,000 active; also: nearly all actives have a fitted effect of over 60% in size
# Target sequence (Q9UIF8 whole entry, looked up): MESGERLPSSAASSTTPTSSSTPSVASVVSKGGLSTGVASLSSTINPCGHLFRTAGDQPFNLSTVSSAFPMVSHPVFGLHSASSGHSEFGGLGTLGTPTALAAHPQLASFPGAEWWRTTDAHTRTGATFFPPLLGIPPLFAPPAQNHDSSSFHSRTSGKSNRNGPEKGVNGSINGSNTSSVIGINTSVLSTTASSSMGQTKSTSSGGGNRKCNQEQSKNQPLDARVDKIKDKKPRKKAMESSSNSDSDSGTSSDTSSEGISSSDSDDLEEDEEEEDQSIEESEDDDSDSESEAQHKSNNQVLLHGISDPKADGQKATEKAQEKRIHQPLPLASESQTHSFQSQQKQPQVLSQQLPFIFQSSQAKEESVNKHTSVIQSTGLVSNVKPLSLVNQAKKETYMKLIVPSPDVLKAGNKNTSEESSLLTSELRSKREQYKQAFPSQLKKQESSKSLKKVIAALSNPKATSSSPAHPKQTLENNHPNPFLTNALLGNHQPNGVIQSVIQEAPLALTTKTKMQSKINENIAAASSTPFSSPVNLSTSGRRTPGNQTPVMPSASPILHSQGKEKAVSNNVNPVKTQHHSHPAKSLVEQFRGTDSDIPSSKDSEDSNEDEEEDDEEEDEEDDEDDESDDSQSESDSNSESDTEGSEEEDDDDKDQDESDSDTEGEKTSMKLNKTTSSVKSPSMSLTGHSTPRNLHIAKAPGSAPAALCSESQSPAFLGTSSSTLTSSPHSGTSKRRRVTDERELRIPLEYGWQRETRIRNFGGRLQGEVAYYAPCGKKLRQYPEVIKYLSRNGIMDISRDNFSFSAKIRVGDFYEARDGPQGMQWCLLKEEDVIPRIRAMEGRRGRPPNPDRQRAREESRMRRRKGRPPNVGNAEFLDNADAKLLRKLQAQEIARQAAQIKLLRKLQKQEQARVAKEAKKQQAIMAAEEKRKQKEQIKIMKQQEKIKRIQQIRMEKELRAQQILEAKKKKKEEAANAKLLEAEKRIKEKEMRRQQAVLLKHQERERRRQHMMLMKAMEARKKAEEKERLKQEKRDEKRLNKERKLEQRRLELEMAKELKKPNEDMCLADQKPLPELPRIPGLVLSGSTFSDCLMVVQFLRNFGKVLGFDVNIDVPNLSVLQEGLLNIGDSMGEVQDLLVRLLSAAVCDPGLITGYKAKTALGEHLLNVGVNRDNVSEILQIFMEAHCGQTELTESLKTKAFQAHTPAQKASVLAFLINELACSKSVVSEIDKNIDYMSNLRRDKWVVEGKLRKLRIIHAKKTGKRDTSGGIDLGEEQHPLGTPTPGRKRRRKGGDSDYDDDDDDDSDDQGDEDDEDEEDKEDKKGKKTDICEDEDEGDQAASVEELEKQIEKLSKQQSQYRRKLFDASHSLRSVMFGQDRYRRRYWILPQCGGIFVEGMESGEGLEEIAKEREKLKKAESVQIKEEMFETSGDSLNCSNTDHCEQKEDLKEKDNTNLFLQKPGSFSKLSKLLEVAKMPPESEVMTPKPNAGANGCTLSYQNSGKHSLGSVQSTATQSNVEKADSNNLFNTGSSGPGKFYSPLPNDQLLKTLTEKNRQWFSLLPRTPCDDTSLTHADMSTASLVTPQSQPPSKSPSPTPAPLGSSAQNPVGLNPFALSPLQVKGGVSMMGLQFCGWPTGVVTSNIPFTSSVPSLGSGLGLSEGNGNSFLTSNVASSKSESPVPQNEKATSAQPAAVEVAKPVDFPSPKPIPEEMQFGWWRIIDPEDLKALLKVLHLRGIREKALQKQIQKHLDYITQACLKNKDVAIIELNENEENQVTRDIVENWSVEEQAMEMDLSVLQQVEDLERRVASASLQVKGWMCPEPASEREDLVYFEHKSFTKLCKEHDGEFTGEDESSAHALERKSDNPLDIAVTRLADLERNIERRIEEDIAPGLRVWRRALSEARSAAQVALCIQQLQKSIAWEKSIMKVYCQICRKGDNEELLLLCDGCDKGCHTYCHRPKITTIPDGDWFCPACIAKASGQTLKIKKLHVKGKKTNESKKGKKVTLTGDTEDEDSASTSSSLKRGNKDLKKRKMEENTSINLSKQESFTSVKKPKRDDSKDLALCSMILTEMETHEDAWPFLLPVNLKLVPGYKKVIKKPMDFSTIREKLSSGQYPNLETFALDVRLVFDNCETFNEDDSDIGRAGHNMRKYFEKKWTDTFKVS
#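 BAZ2B (50 nM) with biotin-H3(5-23)K14Ac peptide (50 nM) in PBS pH 7.4, 0.01% Tween-20, preformed 30 min, then compound 30 min at room temperature; top concentration 110uM. AlphaScreen streptavidin donor/nickel chelate acceptor beads (10 ug/mL final), 20 min dark, signal read.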
# L3MBTL1 block – blocks human L3MBTL1; Q9Y468; AlphaScreen L3MBTL1–H3K9me1 peptide binding; Potency, µM (series often up to 57.1 µM), most hits filed as inhibitors; 0.66% of 230,000 active; also: nearly all actives have a fitted effect of over 60% in size
#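 AlphaScreen proximity signal between nickel-chelate acceptor and streptavidin donor beads (final 10 ug/mL) reports binding of 50 nM L3MBTL1 to 75 nM biotin-H3 K9me1 peptide; complex incubated with compounds 30 min at room temperature; cefsulodin titration as control.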
# G9a inh – blocks human histone lysine methyltransferase G9a. G9a H3K9 monomethylation, AlphaScreen, 2 h. Potency, µM (titrated, usually from 102 µM), actives largely listed as inhibitors. 8.8% of 350,000 active; also: nearly all actives have a fitted effect of over 75% in size
#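 G9a (20 nM) was preincubated 15 min with compound, then reacted 2 h at room temperature with 500 nM biotin-H3K9 peptide and 20 µM SAM. Monomethyl-H3K9 detected by AlphaScreen using anti-H3K9me1 antibody.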
# PI5P4Ka inh – blocks human PI5P4K alpha kinase activity; 1.2% of 330,000 active; P48426; PI5P4Kalpha enzyme, ADP-Glo luminescence, 60 min; active compounds read low; AID 652105; max response, %; active = max response of -50% or lower; inconclusive = between -30% and -50%; inactive = -30% or higher; also: value at the top dose of about 77 µM
#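 Human PI5P4Kalpha with substrate in 0.038 M HEPES pH 7.4, 0.28 mM EGTA, 0.1% CHAPS, 5% DMSO; reaction started with 5 microM ATP (final), 60 min at room temperature. ADP formed read by ADP-Glo luminescence.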
# A number is an active result; - = inactive; ? = inconclusive; . = no result given; ! = repeats disagree; [ ] = remark or other dose. Unless noted, calls follow the shape of the dose curve; as a rule, active = well fitted inhibition curve with a large enough effect; inconclusive = small, poorly fitted or top-dose-only effect; inactive = no such curve, though single readings can be large or run the other way.
SMILES,JMJD2A Tudor inh,HP1b binding inh,BAZ2B inh,L3MBTL1 block,G9a inh,PI5P4Ka inh
Oc1c(C(c2cccs2)N2CCN(c3ccccc3)CC2)ccc2cccnc12 (stereo unspecified),.,.,40µM,.,1.3µM,.
CC1(C)C2CCC1(C)C(NC(=O)COC(=O)c1ccc(S(C)(=O)=O)c([N+](=O)[O-])c1)C2 (stereo unspecified),-,-,.,.,.,.
Cc1ccc(/C=C/C(=O)c2ccccc(=O)c2O)c(C)c1,?,-,50.1µM,-,50.1µM,-
CC(C)n1cc(/C=N/NC(=O)COc2cccc3cccnc23)c2ccccc21,-,-,-,-,44.7µM,-
COc1ccccc1NS(=O)(=O)c1cc(NC(=O)c2sccc2C)ccc1N1CCOCC1,-,-,-,.,-[12.7 µM],-
O=C(NN=C1CCCC1)c1cccc(O)c1,-,-,-,.,-,-
COc1ccc(Nc2nnc(SCC(=O)N3CCCC3)s2)cc1,-,-,-,.,35µM,-
CN1CCC(N(C)C(=O)/C=C/c2cn(-c3ccccc3)nc2-c2cccs2)CC1,?,-,-,-,-,-
COc1ccccc1NC(=O)C1=C(C)Nc2ncnn2C1c1ccccn1 (stereo unspecified),-,-,-,.,-,.
CCCCc1ccc(N2C(=O)[C@@H]3C(CC(N)=O)NC4(C(=O)Nc5ccc(F)cc54)[C@@H]3C2=O)cc1 (stereo partly specified),-,-,-,.,40µM,.
Cc1nc2ccccc2c(=O)n1/N=C/c1ccccn1,-,-,-,-,28µM,.
c1coc(-c2cnc3ccccc3n2)c1,.,.,.,.,.,-
C[N+]1(CCOc2ccc([N+](=O)[O-])cc2)CCOCC1,56.2µM,?,?,-,?,-
C=CCc1ccc(OCCOCCN(C)C)c(OC)c1,1.6µM,?,?,.,4µM,-
O=C(CN1CCOCC1)Nc1cccc(C(=O)Nc2cccc(C(F)(F)F)c2)c1,-,-,-,-,-,-
Nn1c(SCC(=O)Nc2ccccc2Oc2ccccc2)nnc1C1CC1,-,-,-,-,50.1µM,-
Cc1sc(N)nc1-c1ccc2c(c1)OCCO2,-,-,-,-,35µM,-
O=C(N/N=C/c1c(O)ccc2ccccc12)c1cccc(C(F)(F)F)c1,-,-,-,-,-,-
COc1ccc(CNc2cc(C)nc3ccc(OC)cc23)cc1,-,-,-,.,35.5µM,-
N#Cc1c(-c2ccc(Cl)cc2)cc(-c2cccs2)nc1SCC(=O)O,28.2µM,-,22.4µM,.,8.91µM,?
Cc1ccc(Nc2nc(=O)[nH]nc2C)cc1,-,-,-,.,?,.
COc1ccc(-c2ccc(/C=N/N3C(=O)C4C5C=CC(C6CC56)C4C3=O)o2)c([N+](=O)[O-])c1 (stereo unspecified),?,-,?,?,?,-
CN(C)c1ccc(C(CNS(=O)(=O)c2ccc(F)cc2)N2CCCC2)cc1 (stereo unspecified),?,-,?,.,-,.
CCCCN(CC)CCNC(=O)Cn1c(=O)c2cccn2c2cccnc21,-,?,-,.,-,.
O=C(CCn1c(=O)c2cccn2c2ccc(F)cc21)NCc1ccccc1F,-,-,-,.,-,.
SMILES,JMJD2A Tudor inh,HP1b binding inh,BAZ2B inh,L3MBTL1 block,G9a inh,PI5P4Ka inh
Cc1ccc2nc(NC(=O)CSc3cc(C)[nH]c(=O)n3)sc2c1,-,-,-,.,?,.
COc1cccc(NC(=O)CSc2nnc(-c3cccc(OC(C)C)c3)n2N)c1,56µM,-,-,-,25µM,-
CC(=O)/C(=N\Nc1ccccc1Cl)Sc1nnc(-c2ccccc2)n1-c1ccccc1,-,-,-,-,8.9µM,-
CCOc1ccc(NC(=O)c2sc3nc4c(cc3c2N)CN(Cc2ccccc2)CC4)cc1,-,-,-,.,-,.
COc1ccc(CNC(=O)c2cc(C)nc3c2c(C)nn3-c2cccc(Cl)c2C)cc1,-,-,-,.,-,.
O=C(CS(=O)(=O)c1cn(CC(=O)N2CCOCC2)c2ccccc12)Nc1ccccc1,-,-,.,.,?,-
COc1ccccc1CCNC(=O)C(=O)NCC(c1cccs1)S(=O)(=O)c1ccc(C)cc1 (stereo unspecified),-,-,-,.,-,.
C=CCn1c(=N)n(CC(O)COc2ccccc2OC)c2ccccc21 (stereo unspecified),-,-,-,-,-,-
CS(=O)(=O)N(CC(=O)NCCSc1ccccc1)c1cc(C(F)(F)F)ccc1Cl,-,-,-,.,-,.
O=C(CC1C(=O)NCCN1Cc1ccc(F)cc1)NC1CCCCCCC1 (stereo unspecified),-,-,-,.,50µM,-
O=C(Oc1ccccc1)N1CCC2(CC1)CCN(c1ccccc1)CC2,.,.,.,.,-[12.7 µM],.
Cc1ccc(S(=O)(=O)NNC(=O)C(=O)NNS(=O)(=O)c2ccc(C)cc2)cc1,35µM,-,-,-,-,-
O=C(Nc1ccccc1C(=O)O)/C(=C/c1ccc([N+](=O)[O-])cc1)NC(=O)c1ccc(Br)o1,-,-,-,.,44.7µM,-
Cc1c(Cl)cccc1NC(=O)CSc1nc(=O)n(Cc2ccccn2)c2c1CCC2,-,-,-,.,-,.
O=C(COc1ccc(Cl)cc1)Nc1nnc(C2=COCCO2)o1,3.5µM,-,20µM,.,-,-
CC(C)OC(=O)C1Cc2ccccc2CN1S(=O)(=O)c1cccs1 (stereo unspecified),-,-,?,.,79.4µM,-
COc1cc(C2C(C(C)=O)=C(O)C(=O)N2CCN2CCOCC2)ccc1O (stereo unspecified),-,-,-,.,50µM,-
Cn1c(NN)nc2sc3c(c2c1=O)CC(C)(C)OC3,?,-,-,-,-,.
COc1ccc(C(=O)NCC23C=CC(O2)C2C(=O)N(Cc4ccccc4)C(=O)C23)cc1 (stereo unspecified),-,-,-,-,?,.
Cc1c(CC(=O)NCc2ccccc2)c(=O)oc2c(C)c(O)ccc12,-,-,-,.,-,.
COc1cc(CNCc2cc(OC)c(OC)c(OC)c2)cc(OC)c1,20µM,?,?,-,.,-
COc1ccc(C(=O)n2nc(-c3ccco3)nc2NCc2cccs2)cc1,-,-,-,.,10µM,.
O=C(Cn1nc(-c2ccco2)ccc1=O)Nc1ccc(Br)cc1,-,?,?,.,25.1µM,-
Cc1sc2c(c1C)c(=O)n(-c1ccc(Cl)cc1)c(=O)n2CC(=O)c1ccccc1,-,-,-,.,-,.
CCCCNC(=S)NCCN1CCCCC1,1.6µM,?,-,-,2µM,-
SMILES,JMJD2A Tudor inh,HP1b binding inh,BAZ2B inh,L3MBTL1 block,G9a inh,PI5P4Ka inh
Nc1ccc(N2CCCCC2)cc1N1CCCCC1,28µM,?,35µM,?,2.5µM,-
Cc1sccc1C1C(C#N)=C(N)SC(N)=C1C#N,.,.,-,-,1.1µM,.
CC(C)Cc1nnc(NC(=O)CSc2ccccn2)s1,-,-,-,.,45µM,-
CCc1ccc(NC(=O)C2CCCN2S(=O)(=O)c2ccc3c(c2)CCCC(=O)N3)cc1 (stereo unspecified),-,-,-,.,-,.
CC(C(=O)NNS(=O)(=O)c1cccc(C(F)(F)F)c1)n1nnc(N2CCOCC2)n1 (stereo unspecified),14.1µM,-,-,-,31.6µM,-
CCCCN=Cc1sc2ccc(OCC)cc2c1O,28µM,?,79µM,.,?,-
O=c1[nH]c2ccc(Br)cc2c(-c2ccccc2)c1CN1CCOCC1,?,-,-,-,50µM,?
Cc1ccc(CS(=O)(=O)c2ncc(Cl)c(C(=O)Nc3nnc(C(C)C)s3)n2)cc1,?,-,-,.,45µM,-
